The campaign covered roughly 5,500 compounds. About 2,000 (36%) were called active. Another 18% or so got no clear call; they are omitted. Rule as the data show it: active = normalized growth mostly below about 0.91 (no sharp cut-off); inconclusive = no clear call, values can overlap the other calls; inactive = mostly above about 0.92. The list shows a part of the results.
Assay: chemical genetic growth profiling, strain panel (AID 1159580);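 also: tested at 20 µM; growth read once vehicle control cultures reached saturation at 30 °C; 1 = growth at the plate median or of vehicle wells; lower values mean less growth of the strain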
Settings: growth OD
[1] = S. cerevisiae deletion strains, locus YBR021W, strain FUR4, stronger effect = lower value
[2] = S. cerevisiae deletion strains, locus YBR229C, strain ROT2, stronger effect = lower value
[3] = S. cerevisiae deletion strains, locus YCL029C, strain bik1, stronger effect = lower value
[4] = S. cerevisiae deletion strains, locus YDL035C, strain GPR1, stronger effect = lower value
[5] = S. cerevisiae deletion strains, locus YDL074C, strain BRE1, stronger effect = lower value
[6] = S. cerevisiae deletion strains, locus YDL101C, strain DUN1, stronger effect = lower value
[7] = S. cerevisiae deletion strains, locus YDL134C, strain PPH21, stronger effect = lower value
[8] = S. cerevisiae deletion strains, locus YDL185W, strain tfp1, stronger effect = lower value
[9] = S. cerevisiae deletion strains, locus YDL192W, strain arf1, stronger effect = lower value
[10] = S. cerevisiae deletion strains, locus YDR101C, strain arx1, stronger effect = lower value
[11] = S. cerevisiae deletion strains, locus YDR162C, strain NBP2, stronger effect = lower value
[12] = S. cerevisiae deletion strains, locus YDR318W, strain mcm21, stronger effect = lower value
[13] = S. cerevisiae deletion strains, locus YDR388W, stronger effect = lower value
[14] = S. cerevisiae deletion strains, locus YDR502C, strain sam2, stronger effect = lower value
[15] = S. cerevisiae deletion strains, locus YER110C, stronger effect = lower value
[16] = S. cerevisiae deletion strains, locus YER155C, strain BEM2, stronger effect = lower value
[17] = S. cerevisiae deletion strains, locus YER167W, strain BCK2, stronger effect = lower value
[18] = S. cerevisiae deletion strains, locus YGL078C, strain dbp3, stronger effect = lower value
[19] = S. cerevisiae deletion strains, locus YGL086W, strain mad1, stronger effect = lower value
[20] = S. cerevisiae deletion strains, locus YGL248W, strain PDE1, stronger effect = lower value
[21] = S. cerevisiae deletion strains, locus YGR135W, strain pre9, stronger effect = lower value
[22] = S. cerevisiae deletion strains, locus YGR252W, strain gcn5, stronger effect = lower value
[23] = S. cerevisiae deletion strains, locus YHR030C, strain SLT2, stronger effect = lower value
[24] = S. cerevisiae deletion strains, locus YHR079C, strain IRE1 (second series), stronger effect = lower value
[25] = S. cerevisiae deletion strains, locus YHR094C, strain hxt1, stronger effect = lower value
[26] = S. cerevisiae deletion strains, locus YHR129C, strain ARP1, stronger effect = lower value
[27] = S. cerevisiae deletion strains, locus YHR200W, strain rpn10, stronger effect = lower value
[28] = S. cerevisiae deletion strains, locus YIL066C, strain RNR3, stronger effect = lower value
[29] = S. cerevisiae deletion strains, locus YIL073C, strain SPO22, stronger effect = lower value
[30] = S. cerevisiae deletion strains, locus YIL125W, strain kgd1, stronger effect = lower value
[31] = S. cerevisiae deletion strains, locus YIR030C, strain dcg1, stronger effect = lower value
[32] = S. cerevisiae deletion strains, locus YJL095W, strain BCK1, stronger effect = lower value
[33] = S. cerevisiae deletion strains, locus YJL134W, strain LCB3, stronger effect = lower value
[34] = S. cerevisiae deletion strains, locus YJL168C, strain set2, stronger effect = lower value
[35] = S. cerevisiae deletion strains, locus YJL187C, strain SWE1 (second series), stronger effect = lower value
[36] = S. cerevisiae deletion strains, locus YJR043C, strain POL32, stronger effect = lower value
[37] = S. cerevisiae deletion strains, locus YJR075W, strain HOC1, stronger effect = lower value
[38] = S. cerevisiae deletion strains, locus YKL009W, strain mrt4, stronger effect = lower value
[39] = S. cerevisiae deletion strains, locus YKL068W, stronger effect = lower value
[40] = S. cerevisiae deletion strains, locus YKL085W, strain MDH1 (second series), stronger effect = lower value
[41] = S. cerevisiae deletion strains, locus YKL085W, strain MDH1, stronger effect = lower value
[42] = S. cerevisiae deletion strains, locus YKL190W, strain CNB1, stronger effect = lower value
[43] = S. cerevisiae deletion strains, locus YKR001C, strain vps1, stronger effect = lower value
[44] = S. cerevisiae deletion strains, locus YLR039C, strain RIC1, stronger effect = lower value
[45] = S. cerevisiae deletion strains, locus YLR058C, strain SHM2, stronger effect = lower value
[46] = S. cerevisiae deletion strains, locus YLR102C, strain apc9, stronger effect = lower value
[47] = S. cerevisiae deletion strains, locus YLR268W, strain sec22, stronger effect = lower value
[48] = S. cerevisiae deletion strains, locus YLR330W, strain CHS5, stronger effect = lower value
[49] = S. cerevisiae deletion strains, locus YLR371W, strain rom2, stronger effect = lower value
[50] = S. cerevisiae deletion strains, locus YLR418C, strain cdc73, stronger effect = lower value
[51] = S. cerevisiae deletion strains, locus YML016C, strain PPZ1, stronger effect = lower value
[52] = S. cerevisiae deletion strains, locus YML032C, strain rad52, stronger effect = lower value
[53] = S. cerevisiae deletion strains, locus YML124C, strain tub3, stronger effect = lower value
[54] = S. cerevisiae deletion strains, locus YMR078C, strain ctf18, stronger effect = lower value
[55] = S. cerevisiae deletion strains, locus YMR223W, strain ubp8, stronger effect = lower value
[56] = S. cerevisiae deletion strains, locus YMR307W, strain GAS1, stronger effect = lower value
[57] = S. cerevisiae deletion strains, locus YNL067W, strain RPL9B, stronger effect = lower value
[58] = S. cerevisiae deletion strains, locus YNL233W, strain BNI4, stronger effect = lower value
[59] = S. cerevisiae deletion strains, locus YNL250W, strain rad50, stronger effect = lower value
[60] = S. cerevisiae deletion strains, locus YNL271C, strain bni1, stronger effect = lower value
[61] = S. cerevisiae deletion strains, locus YNL298W, strain CLA4, stronger effect = lower value
[62] = S. cerevisiae deletion strains, locus YNL307C, strain MCK1, stronger effect = lower value
[63] = S. cerevisiae deletion strains, locus YNR052C, strain pop2, stronger effect = lower value
[64] = S. cerevisiae deletion strains, locus YOL006C, strain TOP1, stronger effect = lower value
[65] = S. cerevisiae deletion strains, locus YOL012C, strain htz1
[66] = S. cerevisiae deletion strains, locus YOL147C, strain pex11, stronger effect = lower value
[67] = S. cerevisiae deletion strains, locus YOR061W, strain CKA2, stronger effect = lower value
[68] = S. cerevisiae deletion strains, locus YOR069W, strain VPS5, stronger effect = lower value
[69] = S. cerevisiae deletion strains, locus YOR136W, strain idh2, stronger effect = lower value
[70] = S. cerevisiae deletion strains, locus YOR144C, strain elg1, stronger effect = lower value
[71] = S. cerevisiae deletion strains, locus YOR184W, strain ser1, stronger effect = lower value
[72] = S. cerevisiae deletion strains, locus YOR316C, strain cot1, stronger effect = lower value
[73] = S. cerevisiae deletion strains, locus YPR119W, strain clb2, stronger effect = lower value
[74] = S. cerevisiae deletion strains, locus YPR141C, strain kar3, stronger effect = lower value
[75] = S. cerevisiae deletion strains, locus YPR163C, strain tif3, stronger effect = lower value
[76] = S. cerevisiae deletion strains, locus YPR167C, strain met16, stronger effect = lower value
[77] = S. cerevisiae deletion strains, strain wtn01, stronger effect = lower value

Measured: normalized growth

CC(=O)OC1CC[C@@]2(C)C(CC[C@]3(C)C2CCC2C4CC(C)(C)CCC4(C(=O)O)CC[C@]23C)C1(C)C (some centres undefined)
inactive: [1] 1.02 | [2] 0.998 | [3] 0.968 | [4] 1.06 | [5] 1.05 | [6] 0.985 | [7] 1.03 | [8] 0.934 | [9] 1.01 | [10] 1.02 | [11] 1.01 | [12] 0.993 | [13] 0.975 | [14] 0.999 | [15] 0.971 | [16] 0.985 | [17] 0.998 | [18] 0.974 | [19] 1.01 | [20] 1.04 | [21] 0.972 | [22] 1.05 | [23] 1.01 | [24] 0.975 | [25] 0.978 | [26] 1.03 | [27] 0.999 | [28] 1.01 | [29] 0.986 | [30] 0.979 | [31] 0.974 | [32] 1.03 | [33] 0.994 | [34] 0.977 | [35] 1.01 | [36] 1.07 | [37] 1 | [38] 0.966 | [39] 1.02 | [40] 1.01 | [41] 1.01 | [42] 0.996 | [43] 1.01 | [44] 1.11 | [45] 1.02 | [46] 0.973 | [47] 0.998 | [48] 0.996 | [49] 0.968 | [50] 1.02 | [51] 1 | [52] 0.987 | [53] 0.991 | [54] 0.968 | [55] 0.976 | [56] 1.25 | [57] 0.989 | S. cerevisiae deletion strains, locus YNL153C, strain GIM3, stronger effect = lower value 0.998 | [58] 1.03 | [59] 0.92 | [60] 0.995 | [61] 0.992 | [62] 1.01 | [63] 0.992 | [64] 1.25 | [65] 1.01 | [66] 0.979 | [67] 1 | [68] 1 | [69] 0.983 | [70] 0.989 | [71] 1.08 | [72] 0.964 | [73] 0.951 | [74] 0.975 | [75] 0.985 | [76] 0.99 | [77] 1.01

CC(=O)OC1CC(OC(C)=O)C2(C)C(CC(OC(C)=O)C3(C)C4=CC(=O)OC(=O)C4(C)CCC32)C1(C)C (centres undefined)
inactive: [1] 1.01 | [2] 1 | [3] 1 | [4] 1.01 | [5] 1.02 | [6] 1.02 | [7] 1.02 | [8] 1.01 | [9] 0.982 | [10] 0.996 | S. cerevisiae deletion strains, locus YDR150W, strain NUM1, stronger effect = lower value 1.01 | [11] 1.01 | [12] 0.99 | [13] 1.01 | [14] 1.02 | [15] 1 | [16] 0.993 | [17] 0.995 | [18] 1.03 | [19] 0.998 | [20] 1.03 | S. cerevisiae deletion strains, locus YGR078C, strain PAC10, stronger effect = lower value 1.04 | [21] 1.06 | [22] 1.03 | [23] 0.999 | [24] 1 | [25] 1.01 | [26] 1.01 | [27] 1.01 | [28] 0.99 | [29] 1.04 | [30] 0.993 | [31] 0.999 | [32] 1.04 | [33] 0.997 | [34] 1 | [35] 1.04 | [36] 0.99 | [37] 1.01 | [38] 0.992 | [39] 1.01 | [40] 0.987 | [41] 0.987 | [42] 1.01 | [43] 0.987 | [44] 1.02 | [45] 1.02 | [46] 1.01 | S. cerevisiae deletion strains, locus YLR262C, strain YPT6, stronger effect = lower value 0.985 | [47] 0.981 | [48] 1 | [49] 0.987 | [50] 1.03 | [51] 1.01 | [52] 1 | [53] 0.998 | [54] 1 | [55] 1 | [56] 0.916 | [57] 1.05 | [58] 1.02 | [59] 1.02 | [60] 1.01 | [61] 1.01 | [62] 1.02 | [63] 1.03 | [64] 0.98 | [65] 0.765 | [66] 1 | [67] 0.994 | [68] 1.01 | [69] 1.01 | [70] 0.996 | [71] 0.978 | [72] 1.01 | [73] 1.01 | [74] 1.01 | [75] 1.02 | [76] 1.01 | [77] 0.975 | S. cerevisiae strains, strain wild type, stronger effect = lower value 1

Source: PubChem BioAssay AID1159580 (chemical genetic matrix, 2015)
